# Sampled rows, rich in hits. Any-hit rate of the full collection: about 1.8%.
# H9c2 protect – modulators protecting cardiomyocytes from myocardial damage; H9c2 cardiomyocytes, H2O2 injury protection, ATPLite, 2 h; protection from H2O2 cell death, % at 20 µM; 360,000 compounds, 0.63% hits;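 active = compounds giving at least 50% protection of heart cells from peroxide-induced death in the single-dose screen, raw or plate-pattern-corrected value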
# HDAC3 inh – blocks human histone deacetylase 3; O15379; recombinant HDAC3, fluorogenic peptide/trypsin coupled, fluorescence; inhibition, % at 8.3 µM; 320,000 compounds, 0.15% hits; in the data active = inhibition above about 26%, passing the limit was not always enough; inconclusive = no clear call, values can overlap the other calls
# Target sequence (O15379 whole entry, looked up): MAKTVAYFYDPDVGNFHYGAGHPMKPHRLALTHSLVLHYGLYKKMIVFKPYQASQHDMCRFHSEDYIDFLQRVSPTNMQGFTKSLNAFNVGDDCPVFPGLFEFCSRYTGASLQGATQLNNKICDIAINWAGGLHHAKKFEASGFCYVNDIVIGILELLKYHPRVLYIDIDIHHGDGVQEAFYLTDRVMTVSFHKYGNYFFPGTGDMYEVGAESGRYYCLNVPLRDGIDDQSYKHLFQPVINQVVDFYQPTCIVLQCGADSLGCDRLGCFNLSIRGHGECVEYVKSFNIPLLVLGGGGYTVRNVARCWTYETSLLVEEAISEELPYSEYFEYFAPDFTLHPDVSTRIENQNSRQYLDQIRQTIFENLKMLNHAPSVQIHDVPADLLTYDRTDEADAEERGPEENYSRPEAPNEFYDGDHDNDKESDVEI
# Neddyl block – cullin neddylation inhibition | P61081+Q13564 | TR-FRET cullin neddylation, biochemical | inhibition, % at 25 µM | 360,000 compounds, 0.58% hits; in the data active = inhibition above about 36%
# GRK2 inh – human GRK2 inhibition via aptamer displacement | inhibition of aptamer binding, % at 10 µM | bead flow cytometry, FAM-aptamer displacement from GRK2 | 330,000 compounds, 0.59% hits;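 active = inhibition of aptamer binding above 40%, roughly 3 SD of noise, on plates passing a quality check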;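 note: median bead fluorescence of bound FAM aptamer so fluorescent compounds give negative values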
# Numbers stand for hits; n = inactive; u = inconclusive; x = no result given.
SMILES,H9c2 protect,HDAC3 inh,Neddyl block,GRK2 inh
O=C(Nc1ccc(N2CCOCC2)cc1)Nc1ccc2nc(-c3ccco3)c(-c3ccco3)nc2c1,63.2,n,n,n
Cc1ccc(NC2CCCN(C(=O)c3ccnc(Cl)c3)C2)cc1C (stereo not drawn),n,n,n,n
O=C(CCCN1C(=O)c2cccc3cccc(c23)C1=O)N1CCN(c2ccccc2O)CC1,66.8,n,n,n
CCCc1cc(=O)n2c(nc3ccccc32)[nH]1,n,n,49,n
COc1nc(Nc2ccc(O)cc2)nc(OC(C(F)(F)F)C(F)(F)F)n1,n,n,n,n
COc1ccc(-c2nc(-n3c(C)c(C(C)=O)c(C(C)=O)c3C)sc2C)cc1,n,n,n,78
Cn1c(NC2CCCCC2)cc(=O)n(C)c1=O,n,u,n,n
c1ccc(CCn2c(C3CC3)nc3ccccc32)cc1,n,n,n,n
Oc1ccc(Br)cc1C=Nc1ccc2c3c(cccc13)CC2,87,x,43,n
COC(=O)c1cc2c(C)cc3ccc(C)cn3c-2c1C(=O)OC,n,n,n,n
CC1CCCN(Cc2nc3c(c(=O)n(C)c(=O)n3C)n2CCCc2ccccc2)C1 (stereo not drawn),55,n,n,n
COc1ccc(/C=N/NC(=O)Cn2nnc3ccccc32)cc1OC,n,n,n,n
COC(=O)N(C)C[C@@H]1OCc2cnnn2CCCC(=O)N([C@@H](C)CO)C[C@H]1C,n,x,n,x
O=C(c1ccco1)N1CCN(C(=O)c2cc(-c3ccccc3)nc3ccccc23)CC1,n,n,n,n
CC(C)=CCC[C@](C)(O[C@@H]1O[C@H](CO[C@@H]2OC[C@H](O[C@@H]3OC[C@@H](O)[C@H](O)[C@H]3O)[C@H](O)[C@H]2O)[C@@H](O)[C@H](O)[C@H]1O)C1CC[C@]2(C)C1[C@H](O)CC1[C@@]3(C)CC[C@H](O)C(C)(C)C3[C@@H](O)C[C@]12C (stereo partly drawn),n,n,n,n
COc1ccc(N(C(=O)c2cccc([N+](=O)[O-])c2)S(=O)(=O)c2cccs2)cc1,51,n,n,n
COC(=O)c1ccc(NC(=O)c2ccc(NC(=O)c3ccco3)cc2)cc1,n,n,n,83.0
O=C(c1ccco1)N1CCN(C(=O)c2cc(-c3ccncc3)nc3ccc(Br)cc23)CC1,53,n,n,n
COc1ccc2ccc(C(C)(C(C)=O)C(=O)OC(C)C)cc2c1 (stereo not drawn),n,n,n,n
Nc1ccc(N)c(C(=O)O)c1,n,n,n,88
Nc1cc(OC(=O)c2ccco2)nn1S(=O)(=O)c1ccc(F)cc1,n,85,n,n
CN(C)Cc1cc(O)c(CN(C)C)cc1O,61,n,39,n
COC(=O)C1CCCCN1C(=O)c1cc(COc2cccc3cccnc23)on1 (stereo not drawn),n,n,n,n
CN(C)c1ccc(/C=N/NC(=O)CNC(=O)c2ccc3c(c2)OCCO3)cc1,n,n,58,n
CC(C)c1ccc(S(=O)(=O)N2CCN(CC(=O)c3ccc(O)c(O)c3)CC2)cc1,55.5,n,n,n
SMILES,H9c2 protect,HDAC3 inh,Neddyl block,GRK2 inh
COc1ccc(NC(=O)Nc2cccc3c2O[C@H](CN(C)S(=O)(=O)c2c(C)noc2C)[C@@H](C)CN([C@H](C)CO)C3=O)cc1,n,n,n,n
COc1ccc(-c2cc(=O)oc3c(C)c(O)c(CN(C)C)cc23)cc1,70,n,x,n
COc1cc(/C=C2\N=C(C)OC2=O)cc(OC)c1OC,n,36,n,n
CN(CC(=O)Nc1c(Cl)cccc1Cl)C(=O)Cn1[nH]c(=O)c2ccccc2c1=O,76,n,n,n
COc1cccc(-c2cnc3c(NC=O)cc(-c4ccc(O)c(OC)c4)cn23)c1,85,x,n,x
CCN(CC)S(=O)(=O)c1cccc(C(=O)N/N=C(\C)c2cccs2)c1,n,n,n,n
O=[N+]([O-])c1ccccc1S(=O)(=O)c1ccccc1[N+](=O)[O-],n,n,n,n
C/C(=C\C(=S)Nc1ccccc1)Nc1cccc2ccccc12,n,n,46,n
COc1cccc(NC(=O)CN(C)C(=O)CCCc2nc3ccccc3c(=O)[nH]2)c1,64.2,n,n,n
Cn1c(C(=O)N[C@@H](Cc2ccccc2)C(=O)O)cc2cc(F)ccc21,n,n,n,n
CCN(c1ccc(NC(=O)COC(=O)c2ccc([N+](=O)[O-])o2)cc1)C(C)C,61,n,n,n
Cc1cc(C)c(C)c(S(=O)(=O)Nc2ccccc2C(=O)NCCCn2ccnc2)c1C,n,x,38,x
O=C(Cn1cc([N+](=O)[O-])ccc1=O)NCC1COc2ccccc2O1 (stereo not drawn),n,x,n,n
CC(=O)c1ccc(NC(=O)c2ccc(NC(=O)c3ccco3)cc2)cc1,n,n,n,77.0
COc1ccccc1C(=O)COC(=O)Cn1[nH]c(=O)c2ccccc2c1=O,53,n,n,n

# Screening data as filed in PubChem BioAssay.
